# In the supplement of paper PMC6555819:
# Assays:
# Experiment in all cases: PBM binding z-score (relative to random genomic background probes); higher = stronger binding; sequences stand for … in GC…GCGATTGACAGCGTAGAATGAAGG
# [1] = system: FXR:RXRa (NR concentration 270 nM, RXRa partner concentration 90 nM)
# Summary of the method: (§1)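 Antibodies against each partner of ligand-free nuclear receptor dimers (one per run) detected binding on custom Agilent 4×180K protein-binding microarrays after 1 h incubation. The double-stranded probes had 34-nt variable regions carrying direct-repeat seeds, single-nucleotide variants, half-site ablations and random human genomic background sequences. Binding z-scores, from regression-normalized fluorescence, use the random background probes as reference.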
# [2] = system: LXRa:RXRa (NR concentration 270 nM, RXRa partner concentration 90 nM)
# Summary of the method: as §1
# [3] = system: LXRa homodimer (NR concentration 270 nM)
# Summary of the method: as §1
# [4] = system: LXRb:RXRa (NR concentration 270 nM, RXRa partner concentration 90 nM)
# Summary of the method: as §1
# [5] = system: LXRb homodimer (NR concentration 270 nM)
# Summary of the method: as §1
# [6] = system: PPARa:RXRa (NR concentration 270 nM, RXRa partner concentration 90 nM)
# Summary of the method: as §1
# [7] = system: PPARg:RXRa (NR concentration 180 nM, RXRa partner concentration 90 nM)
# Summary of the method: as §1
# [8] = system: PPARg:RXRa 270nM:90nM, anti-RXR (NR concentration 270 nM, RXRa partner concentration 90 nM)
# Summary of the method: as §1
# [9] = system: PPARg:RXRa 30nM:10nM, anti-RXR (NR concentration 30 nM, RXRa partner concentration 10 nM)
# Summary of the method: as §1
# [10] = system: PPARg:RXRa 90nM:30nM, anti-RXR (NR concentration 90 nM, RXRa partner concentration 30 nM)
# Summary of the method: as §1
# [11] = system: PPARg:RXRa DBDmut IVT, anti-RXR (DBD mutation: RXRa K156A/R161A, NR concentration 270 nM, RXRa partner concentration 90 nM)
# Summary of the method: as §1
# [12] = system: PPARg:RXRa IVT, anti-PPARg (NR concentration 270 nM, RXRa partner concentration 90 nM)
# Summary of the method: as §1
# [13] = system: PPARg DBDmut:RXRa IVT, anti-PPARg (DBD mutation: PPARg1 K132A/R137A, NR concentration 270 nM, RXRa partner concentration 90 nM)
# Summary of the method: as §1
# [14] = system: PPARg DBDmut IVT, anti-PPARg (DBD mutation: PPARg1 K132A/R137A, NR concentration 270 nM)
# Summary of the method: as §1
# [15] = system: PPARg homodimer (NR concentration 180 nM)
# Summary of the method: as §1
# [16] = system: PXR:RXRa (NR concentration 270 nM, RXRa partner concentration 90 nM)
# Summary of the method: as §1
# [17] = system: PXR homodimer (NR concentration 270 nM)
# Summary of the method: as §1
# [18] = system: RARa:RXR (NR concentration 270 nM, RXRa partner concentration 90 nM)
# Summary of the method: as §1
# [19] = system: RARa homodimer (NR concentration 270 nM)
# Summary of the method: as §1
# [20] = system: RARb:RXRa (NR concentration 270 nM, RXRa partner concentration 90 nM)
# Summary of the method: as §1
Sequence,PBM binding z-score [1],PBM binding z-score [2],PBM binding z-score [3],PBM binding z-score [4],PBM binding z-score [5],PBM binding z-score [6],PBM binding z-score [7],PBM binding z-score [8],PBM binding z-score [9],PBM binding z-score [10],PBM binding z-score [11],PBM binding z-score [12],PBM binding z-score [13],PBM binding z-score [14],PBM binding z-score [15],PBM binding z-score [16],PBM binding z-score [17],PBM binding z-score [18],PBM binding z-score [19],PBM binding z-score [20]
TGTCTAAGTTCAAAGGTAACGTAAGTATCCACAC,4.9,5.21,1.95,3.38,1.12,4.85,4.52,5.15,2.77,4.68,-0.293,1.97,0.709,1.14,1.56,5.3,3.65,4.93,0.919,3.93
CCGACTGGTGCAAGGTTACCATAACGCACAGCCA,-0.035,0.459,-0.262,0.654,-1.22,0.831,0.89,0.462,-0.236,0.039,-0.528,-0.0659,-0.402,-0.928,0.54,0.357,-0.288,0.554,0.0426,0.894
CCAACTGGGCCACGAAAGGTCATTGATTCAGTGA,3.69,5.09,4.15,4.41,0.134,4.75,4.7,4.74,1.7,3.62,5.74,5.79,-0.114,-0.318,3.56,5.23,1.31,5.31,1.12,4.02
CCTACTGGGCCAAGGTCATTGGTCAGTCAAAGCA,3.51,2.93,1.17,2.84,-0.423,4.01,4.31,4.6,1.68,3.55,3.94,4.88,-0.325,-0.629,1.86,3.62,1.12,3.85,0.172,3.56
CGAACTAGGTCATCCAGGACTGTGAATACATTGA,4.52,2.4,0.426,2.06,0.107,4.84,7.64,6.38,4.23,5.82,8.21,8.17,6.94,2.3,3.35,1.48,0.582,2.24,0.701,3.73
TCTAGTTGTTCACGGAGGTCACACACGACGGGTA,2.82,3.29,2.83,3.17,0.94,3.66,1.84,2.89,3.43,3.07,1.73,2.51,0.302,1.32,2.67,4.27,1.07,4.45,1.31,3.37
GCTAGTTGGTCAGAAAAAGGTCACACACCGGTCG,2.95,3.7,3.13,3.75,0.434,4.21,1.74,3.02,0.669,2.14,0.771,2.29,-0.31,-0.0601,4.2,4.56,1.01,5.62,1.53,4.17
CCTCGGAGGACAACAGGAGGTCAGGGCTGCCAGA,1.17,1.84,1.45,1.14,-0.784,2.09,0.517,0.522,-0.226,0.18,-0.161,0.479,-0.962,-1.94,1.52,2.11,0.134,2.83,0.694,3.01
ATCTCTATGTAAAGTTCAGTGAAAGATCGATAGA,0.881,1.72,1.66,1.17,0.525,1.87,2.59,3.76,2.03,3.82,-0.231,0.863,0.912,1.04,1.11,1.92,2.03,1.18,1.46,2.55
CATCCTAGGTCAGGGCCAGTATAGGAGGAACGTT,2.24,2.03,0.118,1.17,-0.0238,2.75,1.89,2.19,0.615,1.34,3.29,3.82,0.575,-0.518,1.36,0.842,-0.294,1.65,0.477,3.65
GGAACGAGGGCAAAGTTGATAGCCTCTGTCGACG,1.19,0.817,-0.461,0.459,-0.828,3.93,6.54,7.37,5.66,7.65,4.2,4.33,-0.184,-0.449,0.223,1.1,-0.21,1.37,-0.637,2.24
TCATATAGGTATTACAGGTGAAAGTCGGCATCTA,1.47,2.05,1.08,1.34,0.496,1.67,1.1,2.38,4.15,3.27,3.05,1.69,0.864,0.68,1.37,0.945,0.656,1.39,1.42,0.578
CTCGAAAGGTCCGTTGAGGTGAGTATACGGATAA,0.973,-0.377,-0.421,-0.34,-0.666,0.249,-0.102,0.101,-0.184,-0.198,-0.499,0.457,0.113,-0.18,-0.594,0.156,-0.14,0.322,-0.439,1.12
ATATGTAGGTTATCGGCTCATTCAGTTTGCGCAT,0.488,0.867,0.283,0.755,1.03,2.6,4.14,3.87,1.47,3.4,6.92,6.58,2.28,1.66,1.39,0.282,0.405,0.31,1.01,0.662
